Over roughly 25,000 sequences, “ln(normalized median fluorescence intensity)” has its median near 6.7; the highest 2% begin near 10. This excerpt belongs to a sample that is enriched for the highest values.
These sequences were tested on PfHDP1 homeodomain (GST-tagged) (assay: gcPBM binding intensity (ln(normalized median fluorescence intensity)); higher = stronger DNA binding).
Outline: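 Plasmodium falciparum DNA-binding domains carrying a GST tag were expressed in E. coli and applied for 1 h, at about 25 μg on average, to an Agilent 4 × 180k array. The array held primer-extended double-stranded 36-bp intergenic genomic probes together with negative controls, and binding took place in 1× PBS with 1% milk, 0.2 mg/ml BSA, 0.5% salmon testes DNA and 0.03% Triton X-100. An Alexa488 anti-GST antibody detected bound protein, and the array was scanned at 488 nm. Binding intensity is taken as the highest Masliner-normalised natural-log median intensity across replicate spots of either probe orientation.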

Sequence	gcPBM binding intensity (ln)
ATTAAAAATTCAATTGCACACGCACATATTTTAATA [CACACA_site8618]	9.92
ACATACAAGAATTAAACACACACAAAATATAAATTC [CACACA_site8985]	6.8
ATAATATATTATTATAGTACTTTATTTTATTTTATG [XGTACX_site2387]	6.65
TATTTTGTATTCATTTGTCACATATAATAGATAGGA [TGCATGCA_negctrl_site9]	6.82
GTGTACAGTTTTTGCACACATATAAATAAAAAAAAG [CACACA_site3599]	10.2
CCATAAAAAGGATACACACACACACCGACATATATA [CACACA_site4653]	6.89
AAAAAAAAAAAAAGCACACACACATATGCGTATATA [CACACA_site953]	6.43
CCATTAAGACACATTGCACACGTGCACCCATAGAAA [CACACA_site4388]	10.2
TATTTACATTTATGTGCACACATTCCATTTGAAAGT [CACACA_site1954]	11
GTATTATTATTATGCACACAAAAATATTTATACATA [CACACA_site3656]	10.9
CATATTTTGTGAAAAAGTACATATATATATATATAT [XGTACX_site6295]	9.38
GAAAACGTTTGAAGTTGTACATATGTATAAAAAGAA [XGTACX_site2304]	7.74
GAGTATATTTATATTGCACACAATTTTTTTATTTTT [CACACA_site2644]	10.5
ATCTAAATTTTTCCATGTACATATACTTTTATGCAT [XGTACX_site2683]	7.08
TATTTTTTCCTTTGTTTTTTAAACTATCTTAACTAA [XGTACX_negctrl_site519]	6.37
ATAATAAAAAAAAATGCACACATATATATATATATA [CACACA_site8766]	9.5
TATGTTATATAATATTGTACACAAAATGGTTTCTAT [XGTACX_site7686]	6.73
ATTTCTCTATCGTAATGTACAAAAAAAAGGGAAAAG [XGTACX_site1335]	6.48
AATTATAAATCTTGCACACAAAAAAAATAATAAAAA [CACACA_site2434]	8.67
AAGGTATGATTAATCACACACATAAATATATATACA [CACACA_site2658]	6.67
AGGATATGCAGACACACACACATATAGATTTATATA [CACACA_site7100]	6.6
AATATAAATAATTATACACACTTAATATATATATAC [CACACA_site5533]	6.53
TTTCTTTTTAAATATATACACACCGTGGGTACATAT [CACACA_site9102]	6.81
TACATATATTATTGCACACATATAAAATACCCCCAA [CACACA_site3895]	10.8

Sequence	gcPBM binding intensity (ln)
CTTGTCATTTTGCACACACACATGTATAGGTTATTA [CACACA_site7431]	10.9
GTGCAAAATATTTTTACACACAAATTCTTACAACAG [CACACA_site7556]	7.77
AATATTTATGGGTGCACACAAACATACAGATATATA [CACACA_site5810]	10.3
TAAGAAATAAATAGTACACACATAGACACCCACCCA [CACACA_site8429]	7.64
ATTTTATTTATATACACACACATATATATATTATAT [CACACA_site822]	7.09
TATACGAAATTGTGCACACATATATTTATGTATGTA [CACACA_site1509]	11
CCAATACTGTTTAAATGTACAAGTAGGAGGTTAATT [XGTACX_site7260]	6.64
TCCAAAATATCCTTCACACACGAACAGTTTCATTTA [CACACA_site5511]	6.49
AATATAATATAATGCACACATAAAAAAAAAAAAAAA [CACACA_site304]	10.9
ATATAATATATGTATACACACATATTATATAATATT [CACACA_site3699]	6.46
ATATATATATAGTGCACACATATAAAATATATATAA [CACACA_site2745]	10.8
CGAAATAAATCTTATGCACACAAATAATTAATTAAA [CACACA_site8491]	10.5
TTTCGTAATATGCGTGTGCACAATGAGTCCATATCT	10.9
TTCTTTTTATTTATATTTTCCCCTCTCTATAGCTAT [XGTACX_negctrl_site102]	7.06
CGCGAACATACATACACACACATATTTATATAGGTA [CACACA_site6241]	6.69
ACACATACACATTAGGTGCATATATTTCAATATTAC [GTGCAC_site9423]	9.83
AACGTTCAATTTAAATGTACAAATGTATTTAAATAT [XGTACX_site315]	6.38
GATAGACACGTGCACACATGCAATACTTTATTCAGT [TGCATGCA_site778]	10
ACCTATTTCAAACACACACACACACTAGCAAACATA [CACACA_site4695]	7.26
TATCGAGCCATTTTTACATGCAATTATACATAATTT [TGCATGCA_site987]	6.73
AATATAAATAAAAACACACACACACCCATATATATA [CACACA_site2267]	7.13
AATAAATAAAAAATTACACACATATTTATAAATATA [CACACA_site7584]	6.4
TTTTATAATATTTAAAGTACATTCTAAAAATATAAT [XGTACX_site8033]	6.01
TTTTTTTTTTTTTGCACACACCATATTTATAGAAAT [CACACA_site5772]	9.04

Reference: the supplement of paper PMC11417369
